Data as given in PubChem BioAssay (NCI).
About 83,000 compounds went through this panel and 20% of them were active in at least one assay; those are over-represented in the sample as a whole.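 How to read the values: 0–100, growth inhibition (40 = 60% inhibited); 0, no net growth; -100 to 0, cell death (-40 = 40% of starting cells died; -100 = all dead).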 Active and inactive are the calls of the source. The calls were made as follows: active = growth percent below 10; inactive = the rest.

What was measured:
Experiment in all cases: NCI-60 one-dose screen, 48 h (100 = growth as untreated, 0 = no growth, -100 = all killed)
Details in all cases: 10 µM unless noted
[1] = test system: SR leukemia
[2] = test system: OVCAR-8 ovarian
[3] = test system: OVCAR-5 ovarian
[4] = test system: OVCAR-4 ovarian
[5] = test system: IGROV1 ovarian
[6] = test system: OVCAR-3 ovarian
[7] = test system: HS 578T breast
[8] = test system: NCI/ADR-RES ovarian
[9] = test system: SK-OV-3 ovarian
[10] = test system: RPMI-8226 leukemia

Measured: growth

CCN1C(=S)N(CC)C2Nn3c(s/c(=C4\C(=O)N(C)c5ccccc54)c3=O)=NC21 (stereo unspecified)
active: [8] 6.63%
inactive: [1] 22.6% | [2] 54.5% | [3] 67.5% | [4] 47.5% | [5] 53.3% | [6] 20.2% | [7] 48.8%

O=C(COc1ccccc1)N1N=C(c2ccc(Cl)cc2)CC1c1c[nH]c2ccccc12 (stereo unspecified)
inactive: [1] 10.8% | [2] 70.4% | [3] 112% | [9] 81.4% | [5] 30.2% | [6] 77.9% | [7] 93.7% | [8] 83%

CC(=O)Nc1nc(C(=O)N2N=C(C)/C(=C/c3ccc(Cl)cc3)C2=O)cs1
inactive: [1] 88.1% | [2] 103% | [3] 110% | [4] 112% | [9] 108% | [5] 108% | [8] 109%

C=C1C(=O)O[C@H]2[C@H]1CC/C(Cn1cc(-c3ccsc3)nn1)=C\CC[C@@]1(C)O[C@@H]21
inactive: [9] 83.1% | [7] 28.2% | [8] 32%
active: [1] 3.37% | [2] -4.45% | [3] -18.3% | [4] -46.6% | [5] -16% | [6] -94.8%

C=CCn1c(C)nc2ccc(Nc3nc(Nc4ccc(F)cc4)nc4ccccc34)cc21
inactive: [1] 22.4% | [2] 33.4% | [3] 81.3% | [4] 48.3% | [9] 98.6% | [5] 51.1% | [7] 54.4% | [8] 38.4%

CC(C)C(C(=O)CCN(C)C)c1ccc(Cl)cc1 (stereo unspecified)
inactive: [1] 84% | [2] 93.3% | [3] 115% | [4] 109% | [9] 85.2% | [5] 105% | [6] 108% | [7] 101% | [8] 106%

COc1cc(C(=O)OCCCCCCCCCCC[P+](c2ccccc2)(c2ccccc2)c2ccccc2)ccc1O
active: [1] -58.7% | [2] -62% | [4] -11.2% | [9] -1.8% | [7] -13.3%
inactive: [3] 22.6% | [5] 11.6% | [8] 50.6%

COc1ccc(-c2nc3sccn3c2-c2ccnc(NCCCNS(=O)(=O)c3ccc4ccccc4c3)n2)cc1
inactive: [1] 57% | [2] 57.3% | [3] 132% | [4] 68.1% | [9] 95.1% | [5] 75.3% | [6] 82.7% | [7] 92.1% | [8] 53.5%

O=C(c1ccncc1)N1N=C(c2ccc(Cl)cc2)CC1c1c[nH]c2ccccc12 (stereo unspecified)
inactive: [1] 57.5% | [2] 98.5% | [3] 105% | [9] 84.2% | [5] 79.3% | [6] 95.5% | [7] 101% | [8] 97%

COc1ccc(OC)c(-c2ccc(-c3ccccc3N)c3[nH]c4ccccc4c23)c1
inactive: [1] 81.7% | [2] 83.8% | [3] 110% | [4] 69.6% | [9] 88.6% | [5] 59.5% | [6] 75.1% | [7] 94.3% | [8] 85.8%

CCC(c1ccc(OC)cc1)C(CC)c1ccc(O)c(CN2CCCC2)c1 (stereo unspecified)
inactive: [2] 36.7% | [3] 63% | [4] 31.7% | [9] 34.5% | [6] 20.3% | [7] 12.4% | [8] 18.7%
active: [1] -43%

O=C(O)c1cccc([N+](=O)[O-])c1/C=C/c1ccccc1
inactive: [1] 85.2% | [2] 115% | [3] 108% | [4] 83.2% | [9] 94.6% | [5] 94.8% | [6] 103% | [8] 103%

COc1cc(C2C3=C(COC3=O)Nc3c2ccc2c3CCCC2)cc2c1OCO2 (stereo unspecified)
inactive: [2] 15.9% | [3] 42.8% | [4] 38% | [5] 44.7%
active: [1] 7.47% | [9] -8.93% | [8] 3.82%

CNC(=O)c1cc(Oc2ccc3c(c2)sc2nc(-c4ccc(Cl)cc4)cn23)ccn1
inactive: [1] 82.9% | [2] 73% | [3] 113% | [4] 55.2% | [9] 66.2% | [5] 87.6% | [6] 82.7% | [7] 70.5% | [8] 84.7%

CN(C)c1ccc(/C=C\N=Nc2ccc(Br)cc2)cc1
inactive: [1] 21% | [2] 46.5% | [3] 76.6% | [4] 65% | [9] 92.8% | [5] 66.7% | [6] 67.9% | [7] 102% | [8] 52.3%

COc1ccccc1CNCCCN1C(=O)c2ccc3c4c(ccc(c24)C1=O)C(=O)N(CCCNCCCCNCCCCN)C3=O
inactive: [3] 24.5% | [9] 28% | [8] 62.2%
active: [1] 2.93% | [2] -18.2% | [4] -33.8% | [5] -57.8% | [6] 1.36%

COc1ncc(-c2ccc3ncnc(Nc4cccc(Cl)c4)c3c2)cc1NS(=O)(=O)CCN1CCOCC1
active: [1] 9.25% | [3] 6.39% | [9] -25.9% | [5] -36.9% | [6] 5.82% | [7] -21.1%
inactive: [2] 16.9% | [4] 33.1% | [8] 30.1%

COC(=O)C(CC(=O)c1ccc(-c2ccccc2)cc1)c1ccccc1 (stereo unspecified)
inactive: [1] 24.2% | [2] 77.5% | [3] 84.1% | [4] 71.6% | [9] 85.2% | [5] 64.7% | [6] 10.6% | [7] 71.7% | [8] 17.5%

CSc1nc(-c2cc3ccccc3o2)cc(-c2ccc(Cl)cc2)c1C#N
active: [4] -57.5% | [9] -21.3%
inactive: [1] 82.6% | [2] 28.7% | [3] 93.7% | [6] 37.7% | [7] 76% | [8] 64.3%

COc1ccc(C(=O)c2cc(OC)c(OC)c(OC)c2)cc1/C=C/C(=O)c1ccc(O)cc1
active: [6] -10.5%
inactive: [1] 10.6% | [2] 22.3% | [3] 69.5% | [4] 43.6% | [9] 18.5% | [5] 45.9% | [7] 43.4% | [8] 16.2%

O=C(CN1CCOCC1)Nc1ccc(-c2nc3ccccc3s2)cc1
inactive: [1] 102% | [2] 102% | [3] 93.4% | [4] 101% | [9] 121% | [5] 106% | [6] 96.3% | [7] 110% | [8] 105%

CN1CCN(CCCOc2ccc3nc(Nc4ccc(C(F)(F)F)c(Cl)c4)ccc3c2)CC1
active: [1] -6.45% | [6] -11.8%
inactive: [2] 31.3% | [3] 22.4% | [4] 41.7% | [9] 55.5% | [5] 13.7% | [7] 16.3% | [8] 20.4%

COc1cc(C(=O)/C=C/c2cc(C(=O)c3cc(OC)c(OC)c(OC)c3)ccc2OC)ccc1N
inactive: [9] 32.5% | [7] 46.1%
active: [1] -7.95% | [2] 4.2% | [3] -54.1% | [5] -12.7% | [6] -53% | [8] 1.57%

O=C(/C=C/CN1CCCCC1)Nc1cc2c(Nc3ccc(F)c(Cl)c3F)ncnc2cc1OCCOC(F)F
active: [9] -6.19% | [5] -9.94% | [6] 0.43% | [7] -7.08% | [8] 9.16%
inactive: [1] 11.5% | [2] 19.5% | [3] 34.8% | [4] 12.9%

COc1ccc(/C=C2\CCCC3=C2NC(C)=NC3c2ccc(OC)c(OC)c2)cc1OC (stereo unspecified)
inactive: [4] 21% | [5] 24.4% | [7] 59% | [8] 11.2%
active: [10] -25.8% | [2] 3.09% | [3] 4.73% | [9] 6.97% | [6] 2.97%

COC(=O)CCCCCCN=Cc1c(O)c(O)c(C(C)C)c2cc(C)c(-c3c(C)cc4c(C(C)C)c(O)c(O)c(C=NCCCCCCC(=O)OC)c4c3O)c(O)c12
inactive: [10] 13.2% | [2] 18.6% | [3] 21.7% | [4] 27.7% | [9] 64.8% | [5] 29.3% | [6] 21.8% | [7] 20.2% | [8] 69.1%

CC(C(=O)n1cc(-c2ccccc2)c(-c2ccccc2)c1)c1ccccc1 (stereo unspecified)
inactive: [10] 98.2% | [2] 99.2% | [3] 106% | [4] 107% | [9] 105% | [5] 111% | [6] 118% | [7] 115% | [8] 106%

CN1CCN(c2ccc3cc(-c4nc5ccccc5[nH]4)c(=O)oc3c2)CC1
inactive: [10] 64.5% | [2] 94.7% | [3] 102% | [4] 70.3% | [9] 101% | [5] 79.9% | [6] 97.2% | [7] 96.1% | [8] 86.9%

NCCSC(c1ccccc1)(c1ccccc1)c1ccccc1
active: [10] -24.7% | [6] 2.29% | [8] -21.9%
inactive: [2] 25% | [3] 13.1% | [4] 33.6% | [9] 27.6% | [5] 22.2% | [7] 16.8%

CCC(=O)Oc1ccc2c(c1)CC[C@@H]1[C@@H]2CC[C@]2(C)C[C@H](OC(=O)CC)C[C@@H]12
inactive: [10] 67% | [2] 87.9% | [3] 98.4% | [4] 79% | [9] 56% | [5] 77.6% | [6] 68.8% | [7] 59.7% | [8] 54.2%
